Source: PubChem BioAssay (National Center for Advancing Translational Sciences (NCATS))
LDHA block: inhibitors of human lactate dehydrogenase A; 0.15% of 480,000 active; P00338; purified LDHA, NADH/diaphorase-resazurin fluorescence; active compounds read low; activity change, % (values are at about 110 or 230 µM); in the data active = activity change below about -30%; inconclusive = mostly about -25% to -30%
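Enzyme activity of human lactate dehydrogenase 5 (2 nM; 0.06 mM NADH, 0.2 mM pyruvate, 5 min, RT) is measured via a resazurin/diaphorase fluorescence readout of residual NADH.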
12-LOX inh: ALOX12 (human) lipoxygenase inhibition. P18054. purified 12hLO, xylenol orange hydroperoxide absorbance. Potency, µM (top dose mostly 108 µM), usual class: inhibitors. 1.1% of 580,000 active. AID 1671190
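Purified human 12hLO at 150 nM in 25 mM Hepes, 0.01% Triton X-100, pH 7.0, preincubated 15 min at room temperature with compound. Reaction started with 40 uM arachidonic acid, 30 min at room temperature. Hydroperoxide measured by Fe-xylenol orange, 573/405 nm absorbance ratio.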
A549 viability: A549 cytotoxicity, counter-screen for Nrf2 inhibitors | A549 ARE-Fluc cells, CellTiter-Fluor viability, 18-24 h | Potency, µM (titrated, usually from 46 µM), most hits filed as inhibitors | 0.16% of 390,000 active | AID 504648
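Cytotoxicity counterscreen: CellTiter-Fluor fluorescence was measured in A549 ARE_Fluc cells after 18-24 h of compound exposure in a concentration series. The subsequent BugLite luminescent read reports ARE-luciferase activity.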
ERG-DNA inh: ERG Ets/DNA interaction inhibition. P11308. fluorescence polarization, His-ERG Ets domain / labelled DNA. Potency, µM (series often up to 76.9 µM), hits mostly inhibitors. 0.028% of 370,000 active; active = well fitted inhibition curve with a large enough effect in the polarisation, with a control signal flat; inconclusive = small, poorly fitted or top-dose-only effect, or effect the other way, or a change in a side signal; inactive = no such curve, though single readings can be large or run the other way; the % refers to the polarisation;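 note: polarization taken with two DNA probes labelled with fluorescein and Texas red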
Target sequence (P11308 whole entry, looked up, the tested form may be a part): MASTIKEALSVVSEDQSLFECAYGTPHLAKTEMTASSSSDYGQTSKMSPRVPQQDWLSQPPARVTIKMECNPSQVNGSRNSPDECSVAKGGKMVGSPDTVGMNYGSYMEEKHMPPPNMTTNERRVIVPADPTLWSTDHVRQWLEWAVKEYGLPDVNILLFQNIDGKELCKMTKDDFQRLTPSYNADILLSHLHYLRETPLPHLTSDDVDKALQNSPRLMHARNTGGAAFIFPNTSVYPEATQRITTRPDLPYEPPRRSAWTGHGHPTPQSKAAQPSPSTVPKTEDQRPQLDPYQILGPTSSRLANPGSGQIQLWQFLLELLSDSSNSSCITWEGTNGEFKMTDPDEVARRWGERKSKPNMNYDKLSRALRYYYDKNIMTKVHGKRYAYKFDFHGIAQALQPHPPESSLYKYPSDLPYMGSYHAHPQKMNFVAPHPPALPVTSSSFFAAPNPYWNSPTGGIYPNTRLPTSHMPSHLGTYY
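His-tagged ERG Ets domain (1 uM in the protein solution; 300mM KCl, 50mM Tris-HCl, 1mM EDTA, 1mM DTT, pH 7.5) received compound, then a probe mix of 5 nM fluorescein-DNA and 100nM Texas-615-DNA. Fluorescence polarization was read for both dyes.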
Nrf2 block: Nrf2 pathway inhibition; A549 ARE-Fluc reporter, luciferase luminescence, 18-24 h; Potency, µM (highest dose often 46 µM), usual class: inhibitors; 2.1% of 360,000 active; note: nearly all actives have a fitted effect of over 60% in size
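Nrf2 activity is the BugLite luminescence, read 15 min after reagent at room temperature, following CellTiter-Fluor cytotoxicity readout (30 min, 37C). Compound titrations were applied for 18-24 h to 5000 A549 ARE_Fluc cells/well in 5% FBS OPTI-MEM.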
Nrf2 activator: activates Nrf2 signaling. AREc32 ARE-luciferase reporter (MCF7-derived line), luminescence, 24 h. Potency, µM (series often up to 46.1 µM), most hits filed as activators. 0.31% of 410,000 active. AID 624171; note: nearly all actives have a fitted effect of over 65% in size
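Reporter line AREc32 (ARE-Fluc), seeded overnight in OPTI-MEM with 5% FBS; compound pin-transferred, 24 hr at 37 deg C, 5% CO2; luminescent read-out.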
A number is an active result; [ ] = another dose, or the depositor's remark. The list is not random: actives were taken first. Their share in the collection is about 2.7%. Unless noted, calls come from the whole dose curve; as a rule, active = well fitted curve in the direction sought with a large enough effect; inconclusive = small, poorly fitted or top-dose-only effect, or another doubt; inactive = no such curve, though single readings can be large; an effect the other way counts as inactive or inconclusive.

O=C(c1ccc2c(c1)N(Cc1ccc(F)cc1)C(=O)c1ccccc1S2=O)N1CCC(Cc2ccccc2)CC1 (configuration not stated) was read as LDHA block inactive, 12-LOX inh inactive, A549 viability inactive, ERG-DNA inh inactive, Nrf2 block 23.1µM and Nrf2 activator inactive.
`Cc1ccc(O)c(N)c1` gave LDHA block inactive, A549 viability inactive, ERG-DNA inh inactive, Nrf2 block inconclusive and Nrf2 activator inconclusive.
For COc1ccc(C(=O)C[n+]2cn(C(F)F)c3ccccc32)c(F)c1 the results were LDHA block -40.0, 12-LOX inh inactive, A549 viability inactive, ERG-DNA inh inactive, Nrf2 block inconclusive and Nrf2 activator inactive.
Screening O=[N+]([O-])c1cc(C(F)(F)F)ccc1NCCNC(=S)Nc1ccc(Cl)cc1 returned LDHA block inactive, 12-LOX inh 39.8µM, A549 viability inconclusive, Nrf2 block inconclusive and Nrf2 activator inactive.
For COCCCNC(=O)CN1CCN(CC=C(C)C)CC1 the results were LDHA block inactive and 12-LOX inh inactive.
COc1cccc(-c2nn(-c3ccccc3)cc2C(=O)OCC(=O)Nc2ncc(Cl)cc2Cl)c1 was read as LDHA block inactive, 12-LOX inh inactive, A549 viability inactive, ERG-DNA inh inactive, Nrf2 block inactive and Nrf2 activator inactive.
COc1ccc(/C=C(\C#N)c2nc3ccccc3[nH]2)cc1O was read as LDHA block inactive, 12-LOX inh inactive, A549 viability inactive, ERG-DNA inh inactive, Nrf2 block inactive and Nrf2 activator inactive.
For Brc1ccsc1-c1csc(-c2ccncc2)n1 the results were LDHA block inactive, 12-LOX inh inactive, A549 viability inactive, ERG-DNA inh inactive, Nrf2 block inactive and Nrf2 activator 13µM.
CCN(CC)c1ccc2cc(NC(=O)CCC(=O)O)c(=O)oc2c1 was read as LDHA block inactive, 12-LOX inh inactive, A549 viability inconclusive, Nrf2 block 12µM and Nrf2 activator inactive.
Cc1ccccc1N=C1SC(CC(=O)Nc2ccc3ccccc3c2)C(=O)N1Cc1ccccn1 (configuration not stated) was read as LDHA block inactive, 12-LOX inh inactive, A549 viability inactive, ERG-DNA inh inactive, Nrf2 block inconclusive and Nrf2 activator inactive.
For CC(C)(C(=O)NC1CCCCCC1)c1ccccc1 the results were LDHA block inactive and 12-LOX inh inactive.
`COc1cccc(N2CCN(CC(=O)Nc3nnc(-c4ccccc4)s3)CC2)c1` gave LDHA block inactive, 12-LOX inh inactive, A549 viability inactive, ERG-DNA inh inactive, Nrf2 block 12µM and Nrf2 activator inactive.
C/C=C/C=C/CO was read as 12-LOX inh inactive.
Screening Cn1cc(C(=O)c2ccc(Cl)cc2Cl)cc1C(=O)N/N=C(\N)COc1ccc(Cl)cc1Cl returned LDHA block inactive, 12-LOX inh inactive, A549 viability inconclusive, ERG-DNA inh inactive, Nrf2 block 20.6µM and Nrf2 activator inactive.
CC1(C)CC(=O)C2=C(C1)OC(N)=C(C#N)C2c1ccc(Br)o1 (configuration not stated) was read as LDHA block inactive and 12-LOX inh inconclusive.
`COc1ccccc1NS(=O)(=O)c1ccc(C(=O)N2CCCC(C(F)(F)F)C2)cc1` (configuration not stated) gave LDHA block inactive, 12-LOX inh inactive, A549 viability inactive, ERG-DNA inh inactive, Nrf2 block 23µM and Nrf2 activator inactive.
Screening CCCCNc1nc(-c2c(N)n(CCC)c(=O)n(C)c2=O)cs1 returned LDHA block inactive and 12-LOX inh inactive.
C[C@@H]1C[C@H]2[C@@H]3C[C@H](F)C4=CC(=O)C=C[C@]4(C)[C@@]3(F)[C@@H](O)C[C@]2(C)[C@@]1(O)C(=O)COC(=O)C(C)(C)C was read as LDHA block inactive, 12-LOX inh inactive, A549 viability inactive, ERG-DNA inh inactive, Nrf2 block 0.052µM and Nrf2 activator inactive.
`O=C(/C=C/c1ccccc1)NC(=S)Nc1ccccc1O` gave LDHA block inactive, 12-LOX inh inactive, A549 viability inactive, ERG-DNA inh inactive, Nrf2 block inactive and Nrf2 activator inactive.
